The list is not random: actives were taken first. Their share in the collection is about 7.5%.
Vaccinia mCherry: inhibitors of vaccinia virus infection (mCherry reporter signal); Vaccinia virus mCherry reporter infection, fluorescence; Potency, µM (highest dose often 36.5 µM), for the others: top-dose activity change, negative = inhibition, usual class: inhibitors; 310,000 compounds, 0.63% hits; calls by dose curve; tested in A549 cells; further: potency means the concentration at half of the fitted maximal effect; nearly all actives have a fitted effect of over 35% in size
HCMV antiviral: blocks human cytomegalovirus replication | HFF cells, HCMV-luciferase reporter, 72 h; hits give low values | activity change, negative = inhibition, % at 57.5 µM | 410,000 compounds, 4.5% hits | AID 1259415; in the data active means activity change below about -60%; inconclusive means no clear call, values can overlap the other calls; inactive means above about -39%
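Cell-based, HFFs, 1000 cells/well, 16 h 37C; cpds in DMSO + HCMV-luc, MOI 1 PFU/cell; 72 h 37C; OneGlo luminescence after 5 min RT; norm. to buffer vs Salinomycin 10uM.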
FBPA Giardia inh: inhibitors of Giardia lamblia fructose-1,6-bisphosphate aldolase. Potency, µM (highest dose often 59.6 µM), inactives show at the highest dose activity, negative = inhibition, hits mostly inhibitors. 290,000 compounds, 0.71% hits. purified Giardia FBPA; further: potency means the concentration at half of the fitted maximal effect; nearly all actives have a fitted effect of over 55% in size
Target sequence (A8B2U2 whole entry, looked up): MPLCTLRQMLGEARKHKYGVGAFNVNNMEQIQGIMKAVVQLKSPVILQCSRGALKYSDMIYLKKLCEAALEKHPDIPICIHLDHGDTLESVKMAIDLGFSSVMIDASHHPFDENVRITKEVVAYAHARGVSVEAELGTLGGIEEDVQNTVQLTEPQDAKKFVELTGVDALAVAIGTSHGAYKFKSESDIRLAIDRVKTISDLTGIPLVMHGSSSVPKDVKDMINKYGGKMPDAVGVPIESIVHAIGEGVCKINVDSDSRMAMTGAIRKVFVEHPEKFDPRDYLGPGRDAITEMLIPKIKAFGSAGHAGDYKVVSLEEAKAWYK
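Giardia FBPA (40 nM reagent) was preincubated 10 min at RT with compound (up to 57.5 uM final), then substrate plus GAPDH/TPI/NAD/arsenate coupling system with diaphorase/resazurin was added; resorufin fluorescence (525/598 nm) was read after 20 min.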
Vaccinia Venus: vaccinia inhibition (Venus reporter) | Vaccinia virus Venus reporter expression, fluorescence | Potency, µM (series often up to 36.5 µM), inactives show top-dose activity change, negative = inhibition, actives largely listed as inhibitors | AID 720580 | 330,000 compounds, 0.46% hits; calls by dose curve; tested in A549 cells; further: potency means the concentration at half of the fitted maximal effect; nearly all actives have a fitted effect of over 30% in size
HCV inhibitor: inhibitors of hepatitis C virus infection; Huh7.5.1 HCVcc-Cre infection, luciferase reporter, 44 h; Potency, µM (doses to about 41.8 µM), for the others: at the top dose activity change, negative = inhibition, actives largely listed as inhibitors; 340,000 compounds, 3.4% hits; AID 651820; further: potency means the concentration at half of the fitted maximal effect
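A cell-based infection assay in which seeded cells (1,000 per well) receive test compound after 4 h, are inoculated with HCVcc-Cre at approximately 0.5 moi, and are incubated 44 h before luminescence detection.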
FMDV antiviral: blocks foot and mouth disease virus; FMDV antiviral cell-based qHTS; Potency, µM (highest dose often 57.9 µM), for the others: at the highest dose activity change, negative = inhibition, usual class: inhibitors; 410,000 compounds, 1.2% hits; calls by dose curve; tested in HEK293T cells; further: read-out not given here; potency means the concentration at half of the fitted maximal effect; nearly all actives have a fitted effect of over 45% in size
Starred values were filed as active, the others as inactive; i = inactive; ? = inconclusive; / = no result shown; [ ] = remark or other dose. Unless noted, the call rests on the fitted dose curve; in most records, active means well fitted curve in the direction sought with a large enough effect; inconclusive means small, poorly fitted or top-dose-only effect, or another doubt; inactive means no such curve, though single readings can be large; an effect the other way counts as inactive or inconclusive. On the % scale 0 is the no-effect control and ±100 the full control effect.

SMILES	Vaccinia mCherry	HCMV antiviral	FBPA Giardia inh	Vaccinia Venus	HCV inhibitor	FMDV antiviral
C=CCC1C=CCC(CC=C)N1C(=O)c1ccccc1[N+](=O)[O-] (centres undefined)	-18%	-24	5%	-14%	18µM*	-23%
O=C(Nc1ccc(Cl)cc1)Nc1cccc(C(=O)O)c1	-10%	16	10%	-1%	19%	8.9µM*
COc1ccc(CN2CCOc3ccc(CN4CCC(O)CC4)cc3C2)c(OC)c1OC	i	/	/	0%	/	-6%
Cc1ccc(-c2nnc(Nc3ccc(OC(F)(F)Cl)cc3)c3ccccc23)cc1S(=O)(=O)NC(C)(C)CO	?	-95*	/	?	/	14%
C=CCn1c(-c2ccccc2)c[nH]c1=S	/	99	-19%	/	14%	61%
Cc1nn(-c2ccc(F)cc2)c(-n2cccc2)c1C(=O)N1CCN(c2ccc(F)cc2)CC1	-12%	-10	/	-7%	/	?
CCn1c(SCc2cccc(OC)c2)nc2ccccc2c1=O	-7%	-32	-1%	-11%	-19%	-29%
COC(=O)c1ccc(CN2C[C@H](Sc3ccccn3)C[C@H]2C(=O)N(C)C)cc1	-2%	/	/	7%	/	11%
Cc1cccc(Nc2ccc([N+](=O)[O-])cn2)c1	/	0	3%	/	-10%	77%
CCC(=NCc1cc(OC)cc(OC)c1)c1c(O)n(C)c(=O)n(C)c1=O	/	-90*	-1%	/	6.3µM*	?
COc1ccc(C(CNC(=O)Cc2cc(OC)c(OC)c(OC)c2)N2CCCC2)cc1 (centres undefined)	/	42	0%	/	-2%	15%
CCN(CC)S(=O)(=O)c1cccc(-c2nnc(SCCCC(=O)c3ccc(F)cc3)o2)c1	/	-38	6%	/	?	?
c1cnc2ccc(-n3ccnc3)cc2c1	i	?	/	-9%	/	-9%
COc1ccc(Br)cc1CNc1ccc2[nH]c(=O)[nH]c2c1	?	?	1%	2%	?	-20%
O=C(c1cc2ccccc2cc1O)N1CCN(c2ccc([N+](=O)[O-])cc2)CC1	?	3	/	-30%	?	-10%
CC1=Nc2cc(C(=O)NC3CCCC3)ccc2Sc2ccc(Cl)cc21	?	-72*	/	?	/	-25%
C/C=C/c1ccc(OCC(O)CNCCc2ccc(OC)cc2)c(OC)c1 (centres undefined)	/	?	-21%	/	?	-27%
CC(=O)Nc1ccc(C=C(C(C)=O)C(C)=O)cc1	i	8	5%	-16%	18%	32µM*
CCC(C)NCCOCCOc1ccc(Cl)cc1Br (centres undefined)	-6%	-23	?	-9%	35µM*	-10%
Cc1ccc(-n2nc3c(=O)n(CC(=O)c4ccc(F)cc4)nc(C)c3c2C)cc1	-8%	-31	5%	-25%	?	25µM*
COc1ccc(-c2coc3cc4oc(=O)c5ccccc5c4cc23)cc1F	-9%	-85*	4%	-30%	?	-16%
CC(=O)N1CCc2cc(Br)cc(S(=O)(=O)CCC(=O)N3CCN(c4cccc(C)c4C)CC3)c21	?	?	/	-18%	/	0%
COC(=O)c1sc(NC(=O)c2cc3c(s2)CCCC3)nc1C	/	-15	4%	/	?	27%
Cc1nc(-c2cccc(S(=O)(=O)N3CCCCC3)c2)cs1	i	-40	4%	-13%	0%	4%
Cc1ccc(/C=N/NC(=O)CSc2nc3ccccc3n2C)s1	-14%	-5	4µM*	-10%	-3%	-6%
SMILES	Vaccinia mCherry	HCMV antiviral	FBPA Giardia inh	Vaccinia Venus	HCV inhibitor	FMDV antiviral
COc1ccccc1NS(=O)(=O)c1cc(NC(=O)c2ccc3c(c2)OCCO3)ccc1C	-23%	?	0%	-18%	?	36%
CS(=O)(=O)N1N=C(c2cccs2)CC1c1ccccc1O (centres undefined)	-8%	1	-1%	-6%	16%	0%
Cc1ccc(CNC(=O)c2nc(S(=O)(=O)Cc3ccc(C)cc3)ncc2Cl)cc1	?	19	/	?	/	-50%
CN1C(=O)c2cccc(NCCCCCCN3C(=O)c4ccccc4C3=O)c2C1=O	/	31	-1%	13%	6%	13µM*
O=C(Nc1ccc(Oc2cccnc2)cc1)C1CCN(Cc2cc(Cl)ccc2O)CC1	/	-83*	/	/	?	7.9µM*
COc1cccc(CNc2cc(CSc3ccc(Cl)cc3)nc(C)n2)c1	/	/	1%	?	?	13µM*
CCOC(=O)C1=CCN(S(=O)(=O)c2ccc(Cl)cc2)C1c1ccccc1 (centres undefined)	5%	-26	/	-9%	/	?
Cc1ccc(NC(=O)CSc2ncnc3ccccc23)cc1S(=O)(=O)N1CCOCC1	?	6	3%	-18%	?	?
c1coc(CNc2ncnc3nc[nH]c23)c1	-5%	-21	0%	-15%	?	-30%
CCc1cccc2c(C(=O)C(NCCCOC)c3ccccc3)c[nH]c12 (centres undefined)	i	8	2%	5%	11µM*	-9%
CCC(=O)Nc1nnc(S(=O)(=O)N(CC)c2ccc(Cl)cc2)s1	/	-67*	1%	/	8%	3%
COc1ccc(N(CC(=O)Nc2ccc(Cl)cc2C)S(=O)(=O)c2ccccc2)c(OC)c1	-15%	-71*	/	-9%	/	-10%
CCCCNC(=O)C1c2cc(OC)c(OC)cc2C(=O)N(C)C1c1ccc(OC)cc1 (centres undefined)	-12%	-100*	-2%	-5%	-8%	9%
COc1ccccc1-n1c(CNC(=O)c2ccc(S(=O)(=O)N3CCCCC3)cc2)n[nH]c1=S	-7%	-70*	/	1%	17%	-12%
CCC(C)NS(=O)(=O)c1ccc(S(=O)(=O)N2CC=C(c3ccc(F)cc3)CC2)cc1 (centres undefined)	-27%	-73*	0%	-24%	?	?
Cc1ccc(CN2CCC(c3cc(-c4ccc(Cl)cc4)n[nH]3)CC2)cc1	i	-99*	8%	-14%	13µM*	?
COc1ccc(S(=O)(=O)NCCc2ccccn2)cc1	0%	-39	/	-14%	-4%	40%
Cc1cccc(S(=O)(=O)Nc2ccc(-c3cn4ccccc4n3)cc2)c1	i	-3	9%	-16%	9%	-4%
CCCCC(CC)C(=O)Nc1ncc([N+](=O)[O-])s1 (centres undefined)	10µM*	-74*	3%	?	?	?
Cc1cccc(-n2c(C)nc3cc(C(=O)NCC4CCCO4)ccc32)c1 (centres undefined)	/	-64*	4%	/	7%	16%
CCOC(=O)c1ccc(NC(=O)c2ccc3c(c2)NC(=O)c2ccccc2S3)cc1	-6%	15	/	6%	/	?
